Source: PubChem BioAssay
Shown are actives, neighbours in structure and some others; about 4.6% of the full set was active somewhere.
TRHR PAM: TRH receptor (human) allosteric enhancement; enhancement, % at 2 µM; TRHR cells, fluo-8 calcium fluorescence, EC20 TRH enhancement; P34981; 360,000 tested, 0.66% active; AID 493056; in the data active means enhancement above about 30%; further: 0% is about no effect
Target sequence (P34981 whole entry, looked up): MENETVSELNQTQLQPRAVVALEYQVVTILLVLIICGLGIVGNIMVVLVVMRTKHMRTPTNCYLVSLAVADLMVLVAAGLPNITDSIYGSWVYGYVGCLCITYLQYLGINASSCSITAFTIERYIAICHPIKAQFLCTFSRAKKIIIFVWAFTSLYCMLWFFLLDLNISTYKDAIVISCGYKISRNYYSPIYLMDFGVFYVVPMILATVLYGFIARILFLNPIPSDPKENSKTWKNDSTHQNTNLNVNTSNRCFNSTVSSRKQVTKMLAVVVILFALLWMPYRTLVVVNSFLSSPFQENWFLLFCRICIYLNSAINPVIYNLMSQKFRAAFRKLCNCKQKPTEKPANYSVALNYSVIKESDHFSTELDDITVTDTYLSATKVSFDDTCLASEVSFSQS
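TRHR-expressing cells loaded with fluo-8 calcium dye were read kinetically (ex 480/em 530) during compound addition, then stimulated with an EC20 of TRH (10 nM final). Enhancement of the Gq-mediated intracellular calcium response was scored.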
D1 antagonist: blocks dopamine activation of the human D1 receptor | 360,000 tested, 3.2% active | AID 504652 | P21728 | activity change, negative = inhibition, % at 10 µM | HEK293 TREx D1 cells, calcium flux, dopamine EC80; active compounds read low; in the data active means activity change below about -30%; further: on the % scale 0 is the no-effect control and ±100 the full control effect
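After overnight tetracycline induction at 30 C, force-coupled D1 HEK293 cells took up a no-wash calcium dye at room temperature. Compounds were added and monitored 180 s, and the response to EC80 dopamine was then recorded.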
TRHR agonist: TRH receptor (human) agonism; TRHR cells, calcium flux fluo-8, FDSS agonist mode; activation, % at 2 µM; 360,000 tested, 0.18% active; AID 493084; further: 0% is about no effect
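Agonist-mode FDSS calcium read (Ex 480/Em 530, 1 s cycles) in 1536-well TRHR cells with fluo-8 dye, after 10-cycle baseline and 23 nL compound addition; TRH at EC20 (10 nM final) added afterwards for the enhancer phase.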
D1 ag: agonists of human D1 dopamine receptor; P21728; HEK293 T-REx D1 cells, calcium flux, agonist mode; activation, % at 2 µM; 360,000 tested, 1% active; AID 504660; further: 0% is about no effect
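Tetracycline-induced HEK293 TREx D1 cells, force-coupled to calcium signalling, were dye-loaded with a no-wash calcium kit. Compound was pin-added after a 10 s baseline. Fluorescence was read kinetically at 1 cycle/s for 180 s, with calcium rises flagged as agonism.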
D1 PAM: enhances dopamine response at the human D1 receptor; P21728; HEK293 TREx D1 cells, calcium flux, dopamine EC20 potentiation; potentiation, % at 10 µM; 360,000 tested, 0.036% active; in the data active means potentiation above about 30%; further: 0% is about no effect
Active calls of the source: *; . = no result given. Unless noted, no stated cut-off is given here; in the data, active means activation above about 30%; inactive means the rest.

SMILES	TRHR PAM	D1 antagonist	TRHR agonist	D1 ag	D1 PAM
Fc1ccccc1-c1nnc2ccc3ccccc3n12	36*	-3	0	1	-1
Cc1ccccc1CN1C(=O)c2ccccc2S(=O)c2ccc(C(=O)NC3CCC(C)CC3)cc21 (stereo unspecified)	0	2	0	5	4
C=CCN1C(=O)c2ccccc2C1(O)Cc1ccccc1 (stereo unspecified)	4	-22	0	1	1
CCS(=O)(=O)N1CCC(C(=O)NCCCN2CCN(c3ccccc3F)CC2)CC1	-2	-75*	0	0	-13
CCSc1nnc(NC(=O)c2cccc(S(=O)(=O)N(C)c3ccc(C)cc3)c2)s1	-3	-54*	0	3	-7
N#Cc1ccc(Oc2c(Cl)cncc2Cl)cc1	37*	7	0	4	-3
CCn1ncc(-c2cc(C(=O)O)no2)c1C	1	15	0	4	-1
N#C/C(=C\c1ccc(O)cc1)c1nc2ccccc2o1	-3	-18	6	21	-3
CCOC(=O)N1CCN(C(=O)c2nc3ccccc3s2)CC1	-1	-34*	0	4	4
Cc1ccc(C(=O)NCC(=O)OCC(=O)N2CCCc3ccccc32)cc1	-1	-26	-1	0	-4
O=C(NCC(c1ccco1)N1CCCCC1)c1ccc(S(=O)(=O)Nc2ccccc2)cc1 (stereo unspecified)	11	7	1	11	0
O=C(Cc1ccc(F)cc1)NCCc1csc(-c2cccc(F)c2)n1	5	13	0	0	2
Cc1ccc(N=Cc2sc(O)c3ccccc23)c(C)c1	-4	-5	10	47*	-1
COc1ccc(CNCCSc2nnnn2-c2ccccc2)cc1	5	-1	0	14	3
COc1cc(OC)cc(-c2c(-c3cccs3)c3cc(Br)ccc3n2C)c1	-2	.	0	-1	-6
CCCC(=O)n1nc(-c2ccccc2)nc1SC	1	6	0	1	-6
O=C1c2ccccc2C(=O)N1OCc1ccccc1[N+](=O)[O-]	1	-1	-1	2	0
Cc1ccc(C)c(NC(=O)c2cccc(Oc3ccc([N+](=O)[O-])cc3Cl)c2)c1	0	-9	1	3	8
CC[C@H](C)NC(=O)CCCc1nnc2n(CCC(C)C)c(=O)c3sccc3n12	7	0	-1	-1	-4
CC(/C=N/NC(=O)C(O)c1ccccc1)=C\c1ccccc1 (stereo unspecified)	-3	-9	2	2	-2
NC(=O)c1nsc(C(=O)N(Cc2ccco2)C(C(=O)NCC2CCCO2)c2ccc(F)cc2)c1N (stereo unspecified)	-6	-4	-1	0	-6
CCOC(=O)N1CCC(N2Cc3cccc(C(=O)Nc4ccc(F)cc4)c3C2=O)CC1	-2	-53*	0	0	-2
COc1cccc(CCNC(=O)C2CCC(=O)N(Cc3cccc(OC)c3)C2)c1 (stereo unspecified)	-3	-52*	0	2	12
COc1cc(/C=N/n2c(-c3n[nH]c4c3CCC4)n[nH]c2=S)ccc1O	3	-6	0	3	0
CCc1cccc(NC(=O)CCNS(=O)(=O)c2cc(Br)cnc2N)c1	-5	-17	-1	1	-5
SMILES	TRHR PAM	D1 antagonist	TRHR agonist	D1 ag	D1 PAM
Cc1ccc2[nH]c(=O)c(CN(Cc3nnnn3Cc3ccccc3)C3CCCC3)cc2c1	33*	2	0	-1	6
CCOc1ccc(N(Cc2ccc(C(=O)O)cc2)S(=O)(=O)c2ccc(C)cc2)cc1	3	0	0	3	-4
O=C(CSc1n[nH]c(-c2cccs2)n1)N1CCN(S(=O)(=O)c2ccccc2)CC1	-4	-59*	0	7	-11
COc1ccc(C)cc1S(=O)(=O)NCCN1CCOCC1	40*	8	1	5	-9
COc1cccc(C(=O)Nc2ccccc2C(=O)OCc2cc(=O)n3c(C)csc3n2)c1	0	14	0	0	0
COc1cccc(N2CCN(c3c4c(nc5ncnn35)CCC4)CC2)c1	-7	-30*	0	5	-7
CCN(CC)C(=O)c1sc2c(c1C)c(=O)n(-c1ccc(OC)cc1OC)c(=O)n2CC(=O)Nc1ccccc1	-7	2	0	27	-2
